# TDP1 cell CPT = DT40-hTDP1 cell growth loss with CPT. chicken DT40 Tdp1-/-;hTDP1 cells + 20 nM CPT, ATP luminescence, 48 h. Potency, µM (titrated, usually from 46.2 µM), inactives show at the highest dose activity change, negative = growth inhibition, actives largely listed as inhibitors. actives 12% (n = 420,000); also: nearly all actives have a fitted effect of over 55% in size
#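 Chicken DT40 Tdp1-/- cells stably complemented with human TDP1 were seeded at 400 cells/well in medium containing 20 nM camptothecin, exposed to pin-transferred compounds, and grown at 37 °C for at least 48 hr. Viability was read as ATP luminescence.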
# HT1080 IDH1KD tx = HT-1080 IDH1 knockdown cell toxicity (counter line). HT-1080 IDH1 knockdown viability, ATP luminescence, 48 h. Potency, µM (series often up to 46.1 µM), inactives show top-dose activity, negative = toxicity, actives largely listed as cytotoxic. actives 2% (n = 360,000). AID 686971;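 also: 0% = DMSO wells and -100% = cell-free medium wells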
#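 CellTiter-Glo luminescence after 48 h compound exposure at 37 degrees C of IDH1-knockdown HT-1080 cells in 5% FBS RPMI. %Activity scaled between DMSO wells and cell-free media wells, with curves fitted and assigned curve classes.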
# TDP1 cell noCPT = qHTS for Inhibitors of human tyrosyl-DNA phosphodiesterase 1 (TDP1): qHTS in cells in absence of CPT. DT40 Tdp1-/- hTDP1 cells, no CPT, ATP luminescence, 48 h. Potency, µM (doses to about 46.2 µM), without a hit: at the highest dose activity change, negative = growth inhibition, actives largely listed as inhibitors. actives 15% (n = 420,000). AID 686978, 2013; also: nearly all actives have a fitted effect of over 55% in size
#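 DT40 Tdp1-/-;hTDP1 cells, no CPT (DMSO vehicle only), 400 cells/well; compounds pin-transferred; ≥48 hr, 37 °C; CellTiter-Glo 30 min RT dark, luminescence read.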
# KB-V1 MDR tox = kills drug-selected multidrug resistant KB-V1 cells; Potency, µM (series often up to 46.1 µM), most hits filed as cytotoxic; actives 3.4% (n = 400,000); KB-V1 MDR cells viability, CellTiter-Glo, 72 h; also: nearly all actives have a fitted effect of over 60% in size
#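 KB-V1 cells (P-gp-expressing MDR subline of KB-3-1) in phenol-red-free DMEM with 10% FBS were exposed to library compounds over a concentration series for 72 h at 37 degrees C. Viability read by CellTiter-Glo luminescence; concentration-effect curves fitted after normalization.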
# KB-3-1 tox = kills parental KB-3-1 adenocarcinoma cells | KB-3-1 viability, CellTiter-Glo ATP luminescence, 72 h | Potency, µM (titrated, usually from 46.1 µM), hits mostly cytotoxic | actives 1.4% (n = 400,000) | AID 1347075; also: nearly all actives have a fitted effect of over 60% in size
#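 Luminescent ATP read-out (CellTiter-Glo) measures survival of drug-naive KB-3-1 cells after 72 h compound exposure at 37 °C. Titration series was screened from lowest to highest concentration, with DMSO vehicle plates as background controls.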
# HT1080-NT tox = kills 2HG-producing HT-1080-NT fibrosarcoma cells | HT-1080-NT fibrosarcoma viability, CellTiter-Glo ATP luminescence, 48 h | Potency, µM (top dose mostly 46.1 µM), without a hit: top-dose activity, negative = less viability, most hits filed as cytotoxic | actives 1.6% (n = 360,000);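 also: NT is the 2HG producing partner of a matched IDH1 knockdown line; 0% = DMSO-treated cells and -100% = media-only wells without cells; nearly all actives have a fitted effect of over 55% in size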
#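 Luminescent CellTiter-Glo readout after 48 hours of compound exposure at 37 degrees C defined viability of HT-1080-NT cells. Activity was normalized to DMSO wells and cell-free media wells; concentration-response curves were fitted and assigned curve classes.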
# An asterisk follows results filed as active; i = inactive; u = inconclusive; x = no result shown; [ ] = dose if it differs, or a comment. The list is not random: actives were taken first. Their share in the collection is about 19%. Calls follow the shape of the dose curve; as a rule, active = well fitted curve in the direction sought with a large enough effect; inconclusive = small, poorly fitted or top-dose-only effect, or another doubt; inactive = no such curve, though single readings can be large; an effect the other way counts as inactive or inconclusive. Unless noted, % is scaled to controls: 0 for no effect and ±100 for the full control effect; potency is read from the fitted curve at half-maximal effect.
SMILES,TDP1 cell CPT,HT1080 IDH1KD tx,TDP1 cell noCPT,KB-V1 MDR tox,KB-3-1 tox,HT1080-NT tox
Cc1c(NC(=O)C(C)OC(=O)c2ccc([N+](=O)[O-])cc2Cl)c(=O)n(-c2ccccc2)n1C (stereo not drawn),-18.0%,-0.1%,-10.7%,i,i,3.1%
COCCCNC(=O)CN(c1cc([N+](=O)[O-])ccc1OC)S(C)(=O)=O,7.7%,12.4%,7.7%,i,i,7.3%
CC(/C=N/NC(=O)Cn1cnc2ccccc21)=C\c1ccccc1,23.1µM*,-9.0%,u,i,i,-2.7%
N#Cc1cc(-c2ccccc2)nc(NN)n1,u,-12.4%,u,u,i,-17.8%
NC1=NC[C@H](c2ccccc2)N1CCc1cccc(F)c1,16.4µM*,-4.1%,13µM*,i,i,-2.2%
CCOC(=O)C1CCN(c2ncnc3c2c(-c2ccccc2)cn3-c2ccccc2)CC1,u,-22.0%,23.1µM*,i,i,-9.6%
COc1ccc(-c2cnnc(N/N=C/c3ccc(-c4ccc([N+](=O)[O-])cc4)o3)n2)cc1,1.16µM*,u,1.46µM*,18.4µM*,4.61µM*,-26.9%
CS(=O)(=O)c1ccc2nc(NC(=O)Nc3ccccc3F)sc2c1,-18.0%,14.8%,u,i,i,3.8%
Cn1c(-c2ccc(S(=O)(=O)N3CCCC3)cc2)csc1=Nc1ccc(Cl)c(Cl)c1,9.2µM*,x,4.11µM*,x,x,x
Cc1ccnc2nc(C(=O)OCCOc3ccc(F)cc3)nn12,0.7%,29.7%,1.8%,i,i,6.8%
CS(=O)(=O)c1ccc2nc(NC(=O)Nc3cccc(Cl)c3)sc2c1,16.4µM*,11.2µM*,23.1µM*,u,i,u
O=C(c1ccc2c(c1)N(Cc1cccc(Cl)c1)C(=O)c1ccccc1S2(=O)=O)N1CCCCCC1,18.4µM*,x,23.1µM*,x,x,x
CCCCN(C)CCNC(=S)Nc1ccc2nc(N3CCN(CC)CC3)cc(C)c2c1,u,29.1µM*,u,i,i,18.4µM*
N#Cc1ccccc1Cn1c(SCC(=O)Nc2ccc(F)cc2)nc2ccccc21,u,x,u,i,i,x
COc1cccc(OC)c1C(=O)Nc1ccc(N2CCN(C(=O)c3cccs3)CC2)cc1,-22.5%,0.4%,u,i,i,15.8%
COc1ccc(C2CC=C(C(C)=O)CN2S(=O)(=O)c2ccc(Cl)cc2)cc1 (stereo not drawn),16.4µM*,u,16.4µM*,i,i,-14.4%
Cn1nnnc1Sc1ncnc2scc(-c3ccc(Br)cc3)c12,x,x,x,u,11.6µM*,x
CC(C)(C)OC(=O)N1Cc2cc3ccccc3nc2C1,u,0.7%,u,u,i,-2.1%
O=C(c1ccco1)c1nnn(Cc2ccccc2)c1-c1ccccc1,u,u,20.6µM*,23.1µM*,i,-19.1%
CCC(C(=O)OCC(=O)N1CCN(S(=O)(=O)c2ccc(C)cc2C)CC1)c1ccccc1 (stereo not drawn),u,10.2%,u,14.6µM*,i,1.5%
COCCN(CC(=O)Nc1cccc(C)c1C)C(=O)c1cc2ccccc2cc1OC,u,-2.0%,u,i,i,-2.1%
Cc1ccc(NC(=O)C(C)OC(=O)c2ccc(NS(=O)(=O)c3ccc(F)c(F)c3)cc2)cc1 (stereo not drawn),u,-21.5%,u,i,i,-21.6%
COc1ccc2[nH]c3c(c2c1)CC(C)NC3=O (stereo not drawn),u,-3.2%,7.31µM*,i,i,0.0%
NC(=O)c1ccccc1NC(=O)c1cccc(C(=O)Nc2ccccc2C(N)=O)n1,-16.2%,4.2%,u,i,i,6.2%
COC(=O)c1ccc(COc2cccn3c(N(C)C(=O)CCC4CCCC4)c(C)nc23)cc1,18.4µM*,u,20.6µM*,i,i,u
SMILES,TDP1 cell CPT,HT1080 IDH1KD tx,TDP1 cell noCPT,KB-V1 MDR tox,KB-3-1 tox,HT1080-NT tox
O=C(c1ccc2c(c1)N(Cc1ccccc1)C(=O)c1ccccc1S2(=O)=O)N1CCc2ccccc21,4.11µM*,x,3.26µM*,x,x,x
CCN1CCN(c2cc(C)c3cc(NC(=S)NCCN(C)C)ccc3n2)CC1,u,u,20.6µM*,i,i,-20.2%
CCC(C(=O)O/N=C(\N)c1ccccc1)c1ccccc1 (stereo not drawn),-14.8%,2.6%,-25.9%,i,i,7.9%
Cc1ccc(-n2nc(C)c3c(C)cc(=O)n(CC(=O)Nc4cc(Cl)ccc4C)c32)cc1,-13.4%,x,2.1%,i,i,x
CCCCOc1ccc(CSCCN)cc1Cl,18.4µM*,-4.0%,18.4µM*,i,i,8.3%
CC1=C(C(=O)N(C)C)CC(CC(=O)NC(c2ccccc2)c2ccccc2)C(=O)N1Cc1ccccc1 (stereo not drawn),-0.8%,-3.2%,-22.3%,u,i,-0.1%
O=Cc1ccc(N2CCOCC2)cc1,10.3%,x,-2.6%,i,i,x
CCn1c(SCc2cccc(C(F)(F)F)c2)nnc1-c1ccco1,-12.8%,0.0%,-10.8%,u,i,7.5%
COC(=O)c1ccc2c(=O)n3nc(Nc4cc(OC)ccc4OC)sc3nc2c1,u,x,-17.0%,x,x,x
COc1ccc(-n2ncc(C(=O)Nc3ccc(C)cc3Cl)c2C2CCN(C(=O)OC(C)(C)C)CC2)cc1,16.4µM*,x,16.4µM*,i,i,x
COc1cc(OC)c(C(=O)OCC(=O)N2CCN(S(=O)(=O)c3ccc(C)cc3C)CC2)cc1OC,u,-0.1%,u,16.4µM*,i,13.5%
Cc1ccccc1-n1c(Cc2cccs2)n[nH]c1=S,-8.8%,u,3.1%,i,i,u
CC(C)c1ccc(NC(=O)c2cc(S(=O)(=O)N3CCCCC3)cn2C)cc1,-14.6%,x,-13.1%,i,i,x
COC(=O)c1cn(CC(C)n2c(=O)c3ccccc3n2Cc2cc(C(C)C)no2)nn1 (stereo not drawn),10.6%,12.4%,19.1%,i,i,12.7%
Cc1ccsc1C(=O)N1CCC1(C)C(=O)NS(=O)(=O)c1cccc(F)c1 (stereo not drawn),-13.4%,0.2%,-0.7%,i,i,7.2%

# High-throughput results deposited in PubChem by National Center for Advancing Translational Sciences (NCATS).
